Reference: PubChem BioAssay AID1159580 (chemical genetic matrix, 2015)
About 2,000 (36%) of roughly 5,500 compounds were called active. Not shown: some 18% with an inconclusive outcome. Rule as the data show it: active = normalized growth mostly below about 0.91 (no sharp cut-off); inconclusive = no clear call, values can overlap the other calls; inactive = mostly above about 0.92. The list shows a part of the results.

Test: chemical genetic growth profiling, strain panel (AID 1159580);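 also: tested at 20 µM; growth read once vehicle control cultures reached saturation at 30 °C; 1 = growth at the plate median or of vehicle wells; lower values mean less growth of the strain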
Conditions: growth OD

Measured: normalized growth

NC(=O)NCCCC(N)C(=O)O (configuration not stated)
inactive: S. cerevisiae deletion strains, locus YJR075W, strain HOC1, stronger effect = lower value 1.03 | S. cerevisiae deletion strains, locus YKL009W, strain mrt4, stronger effect = lower value 0.984 | S. cerevisiae deletion strains, locus YKL068W, stronger effect = lower value 0.999 | S. cerevisiae deletion strains, locus YKL085W, strain MDH1 (second series), stronger effect = lower value 1 | S. cerevisiae deletion strains, locus YKL085W, strain MDH1, stronger effect = lower value 1 | S. cerevisiae deletion strains, locus YKL160W, strain elf1, stronger effect = lower value 0.979 | S. cerevisiae deletion strains, locus YKL190W, strain CNB1, stronger effect = lower value 1.02 | S. cerevisiae deletion strains, locus YKR001C, strain vps1, stronger effect = lower value 1 | S. cerevisiae deletion strains, locus YKR026C, strain gcn3, stronger effect = lower value 1 | S. cerevisiae deletion strains, locus YKR091W, strain srl3, stronger effect = lower value 0.997 | S. cerevisiae deletion strains, locus YLL001W, strain dnm1, stronger effect = lower value 1 | S. cerevisiae deletion strains, locus YLL026W, stronger effect = lower value 1.01 | S. cerevisiae deletion strains, locus YLL041C, strain sdh2, stronger effect = lower value 0.987 | S. cerevisiae deletion strains, locus YLR027C, strain aat2, stronger effect = lower value 0.996 | S. cerevisiae deletion strains, locus YLR039C, strain RIC1, stronger effect = lower value 1.03 | S. cerevisiae deletion strains, locus YLR058C, strain SHM2, stronger effect = lower value 1.02 | S. cerevisiae deletion strains, locus YLR102C, strain apc9, stronger effect = lower value 0.997 | S. cerevisiae deletion strains, locus YLR113W, strain HOG1, stronger effect = lower value 1.02 | S. cerevisiae deletion strains, locus YLR221C, strain rsa3, stronger effect = lower value 0.971 | S. cerevisiae deletion strains, locus YLR258W, strain gsy2, stronger effect = lower value 1.03 | S. cerevisiae deletion strains, locus YLR262C, strain YPT6 (second series), stronger effect = lower value 1 | S. cerevisiae deletion strains, locus YLR262C, strain YPT6, stronger effect = lower value 1.04 | S. cerevisiae deletion strains, locus YLR268W, strain sec22, stronger effect = lower value 0.989 | S. cerevisiae deletion strains, locus YLR320W, strain mms22, stronger effect = lower value 1.03 | S. cerevisiae deletion strains, locus YLR330W, strain CHS5, stronger effect = lower value 1.01 | S. cerevisiae deletion strains, locus YLR342W, strain FKS1 (second series), stronger effect = lower value 1.01 | S. cerevisiae deletion strains, locus YLR342W, strain FKS1, stronger effect = lower value 1.01 | S. cerevisiae deletion strains, locus YLR357W, strain rsc2, stronger effect = lower value 1.01 | S. cerevisiae deletion strains, locus YLR370C, strain arc18, stronger effect = lower value 0.987 | S. cerevisiae deletion strains, locus YLR371W, strain rom2, stronger effect = lower value 0.995 | S. cerevisiae deletion strains, locus YLR384C, strain iki3, stronger effect = lower value 1 | S. cerevisiae deletion strains, locus YLR418C, strain cdc73, stronger effect = lower value 0.989 | S. cerevisiae deletion strains, locus YML016C, strain PPZ1, stronger effect = lower value 1.02 | S. cerevisiae deletion strains, locus YML032C, strain rad52, stronger effect = lower value 0.999 | S. cerevisiae deletion strains, locus YML120C, strain ndi1, stronger effect = lower value 0.962 | S. cerevisiae deletion strains, locus YML124C, strain tub3, stronger effect = lower value 0.989 | S. cerevisiae deletion strains, locus YMR058W, strain fet3, stronger effect = lower value 0.983 | S. cerevisiae deletion strains, locus YMR078C, strain ctf18, stronger effect = lower value 0.992 | S. cerevisiae deletion strains, locus YMR125W, strain sto1, stronger effect = lower value 1.01 | S. cerevisiae deletion strains, locus YMR129W, stronger effect = lower value 0.991 | S. cerevisiae deletion strains, locus YMR205C, strain PFK2, stronger effect = lower value 1.05 | S. cerevisiae deletion strains, locus YMR223W, strain ubp8, stronger effect = lower value 0.998 | S. cerevisiae deletion strains, locus YMR231W, strain pep5, stronger effect = lower value 1.01 | S. cerevisiae deletion strains, locus YMR263W, strain SAP30, stronger effect = lower value 1.02 | S. cerevisiae deletion strains, locus YMR307W, strain GAS1, stronger effect = lower value 1.02 | S. cerevisiae deletion strains, locus YNL067W, strain RPL9B, stronger effect = lower value 1.04 | S. cerevisiae deletion strains, locus YNL071W, strain lat1, stronger effect = lower value 0.999 | S. cerevisiae deletion strains, locus YNL128W, strain TEP1, stronger effect = lower value 1.04 | S. cerevisiae deletion strains, locus YNL153C, strain GIM3, stronger effect = lower value 1.02 | S. cerevisiae deletion strains, locus YNL183C, strain NPR1, stronger effect = lower value 0.963 | S. cerevisiae deletion strains, locus YNL209W, strain ssb2, stronger effect = lower value 1 | S. cerevisiae deletion strains, locus YNL233W, strain BNI4, stronger effect = lower value 1.02 | S. cerevisiae deletion strains, locus YNL248C, strain rpa49, stronger effect = lower value 0.941 | S. cerevisiae deletion strains, locus YNL250W, strain rad50, stronger effect = lower value 1 | S. cerevisiae deletion strains, locus YNL271C, strain bni1, stronger effect = lower value 0.992 | S. cerevisiae deletion strains, locus YNL298W, strain CLA4, stronger effect = lower value 1.01 | S. cerevisiae deletion strains, locus YNL307C, strain MCK1, stronger effect = lower value 0.981 | S. cerevisiae deletion strains, locus YNL322C, strain KRE1 (second series), stronger effect = lower value 0.988 | S. cerevisiae deletion strains, locus YNL322C, strain KRE1, stronger effect = lower value 1.02 | S. cerevisiae deletion strains, locus YNR049C, strain mso1, stronger effect = lower value 1 | S. cerevisiae deletion strains, locus YNR052C, strain pop2, stronger effect = lower value 1 | S. cerevisiae deletion strains, locus YOL006C, strain TOP1, stronger effect = lower value 1.04 | S. cerevisiae deletion strains, locus YOL012C, strain htz1 1.42 | S. cerevisiae deletion strains, locus YOL147C, strain pex11, stronger effect = lower value 0.994 | S. cerevisiae deletion strains, locus YOR001W, strain rrp6, stronger effect = lower value 0.958 | S. cerevisiae deletion strains, locus YOR061W, strain CKA2, stronger effect = lower value 1.03 | S. cerevisiae deletion strains, locus YOR069W, strain VPS5, stronger effect = lower value 1.01 | S. cerevisiae deletion strains, locus YOR070C, strain gyp1, stronger effect = lower value 0.999 | S. cerevisiae deletion strains, locus YOR080W, strain dia2, stronger effect = lower value 1.01 | S. cerevisiae deletion strains, locus YOR083W, strain WHI5, stronger effect = lower value 0.958 | S. cerevisiae deletion strains, locus YOR106W, strain vam3, stronger effect = lower value 0.978 | S. cerevisiae deletion strains, locus YOR136W, strain idh2, stronger effect = lower value 0.988 | S. cerevisiae deletion strains, locus YOR144C, strain elg1, stronger effect = lower value 0.993 | S. cerevisiae deletion strains, locus YOR184W, strain ser1, stronger effect = lower value 0.99 | S. cerevisiae deletion strains, locus YOR231W, strain MKK1, stronger effect = lower value 0.991 | S. cerevisiae deletion strains, locus YOR265W, strain rbl2, stronger effect = lower value 0.998 | S. cerevisiae deletion strains, locus YOR270C, strain vph1, stronger effect = lower value 0.964 | S. cerevisiae deletion strains, locus YOR290C, strain snf2, stronger effect = lower value 1 | S. cerevisiae deletion strains, locus YOR316C, strain cot1, stronger effect = lower value 0.996 | S. cerevisiae deletion strains, locus YPL051W, strain arl3, stronger effect = lower value 0.981 | S. cerevisiae deletion strains, locus YPL055C, strain LGE1, stronger effect = lower value 1.07 | S. cerevisiae deletion strains, locus YPL078C, strain atp4, stronger effect = lower value 0.949 | S. cerevisiae deletion strains, locus YPL106C, strain sse1, stronger effect = lower value 1.03 | S. cerevisiae deletion strains, locus YPL240C, strain hsp82, stronger effect = lower value 0.988 | S. cerevisiae deletion strains, locus YPL241C, strain CIN2, stronger effect = lower value 1.01 | S. cerevisiae deletion strains, locus YPL256C, strain CLN2, stronger effect = lower value 0.988 | S. cerevisiae deletion strains, locus YPR119W, strain clb2, stronger effect = lower value 0.995 | S. cerevisiae deletion strains, locus YPR141C, strain kar3, stronger effect = lower value 1 | S. cerevisiae deletion strains, locus YPR163C, strain tif3, stronger effect = lower value 0.989 | S. cerevisiae deletion strains, locus YPR167C, strain met16, stronger effect = lower value 0.995 | S. cerevisiae deletion strains, strain wtn01, stronger effect = lower value 0.986 | S. cerevisiae strains, strain wild type, stronger effect = lower value 1.01
